The text below walks through data of PubChem BioAssay.

This assay is described as follows: small-molecule microarray binders of probe aWnt5a, primary screen, biochemical, biotinylated probe, 635/667 nm fluorescence (AID 1113).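 Also: score merges 667 nm fluorescence intensity with signal-to-noise per printed feature.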 The conditions noted are these: higher = more signal.
With `C=CCOC(=O)[C@H]1[C@@H]2C(=O)O[C@@H](c3ccccc3)[C@@H](c3ccccc3)N2[C@@H](c2ccc(OCCOC(=O)[C@@H]3C[C@@H]4C(=O)N5CCC[C@H]5C(=O)N4[C@@H]3c3ccc(O)cc3)cc2)[C@]12C(=O)Nc1ccc(I)cc12`, the composite z-score is -0.117.

For `CCCC[C@@H]1C[C@H]1[C@@H](NC(=O)c1ccccc1)c1ccc(C(F)(F)F)cc1`, the composite z-score was -0.0084.

Regarding `C=C(C)c1cc2c(c(CCCCCC)n1)[Si](C(C)C)(C(C)C)OC2`, the composite z-score was -0.145.

Take `COC(=O)[C@@]1(Cc2ccc(OC)cc2)[C@@H]2C(=CC(=O)[C@H]2CC(=O)C(=O)N(C)C)CN1C(=O)c1ccccc1`: the composite z-score amounted to 0.268.

The compound `COC(=O)c1cn(C[C@@H](Cc2ccccc2)NC(=O)N[C@H](CO)CCc2oc(C(C)=O)c(C(=O)OC)c2C(=O)OC)nn1` yielded a composite z-score of 0.02.

`COCCOC(=O)N1C(=O)[C@@]2(c3cc(C#CC4(O)CCCCCC4)ccc31)[C@H](c1ccc(O)cc1)N1[C@H](c3ccccc3)[C@H](c3ccccc3)OC(=O)[C@H]1[C@@H]2C(=O)NC[C@H](O)c1ccccc1`: the composite z-score was -0.0339.

In the case of `C=C(C)C1CCC(C(O)C2C=CC3C(=O)N(C)C(=O)C3N2N2CCCCC2)CC1` (stereo unspecified), the composite z-score was 0.048.

As for `CC(C)(C)N1CC=CC23O[C@@H]4C=CCOC(=O)[C@@H]4[C@H]2C(=O)N(CCCCCCO)[C@@H]3C1=O` (stereo partly specified), the composite z-score is -0.206.

For the compound `COc1ccc(-c2cc3c(c(CCc4ccccc4)n2)[Si](C(C)C)(C(C)C)OC3)cn1`, the composite z-score is -0.15.

On to `C=CCOC(=O)[C@H]1[C@@H]2C(=O)O[C@@H](c3ccccc3)[C@@H](c3ccccc3)N2[C@@H](c2ccc(OCCOC(=O)[C@@H]3C[C@@H]4C(=O)N[C@@H](CCCCNC(C)=O)C(=O)N4[C@@H]3c3ccc(O)cc3)cc2)[C@]12C(=O)Nc1ccc(I)cc12`, for which the composite z-score is -0.0519.

`COc1ccc(CCNC(=O)[C@@]2(Sc3ccc(C)cc3)CC(=O)N(C3Cc4ccccc4C3)[C@@H]2c2ccc(CO)cc2)cc1` yielded a composite z-score of 0.0799.

For `COCCCNC(=O)[C@@]1(Sc2ccc(C)cc2)CC(=O)N(C2CCCCC2)[C@@H]1c1ccc(CO)cc1`, the composite z-score was -0.0799.

The compound `COCCCNC(=O)[C@]1(CCS(=O)(=O)c2ccccc2)N=C(c2ccc(OCCCO)cc2)O[C@@H]1c1ccccc1N=[N+]=[N-]` displayed a composite z-score of 0.0988.

Turning to `CN(C)CCCNC(=O)[C@@H]1c2ccccc2C(=O)N(Cc2ccccc2Cl)[C@H]1c1ccc(CO)cc1`, the composite z-score is -0.124.

In the case of `CO[C@H]1O[C@H](CO)[C@@H](OC(=O)Nc2ccccc2-c2ccccc2)[C@H](OC(=O)Nc2ccc3c(c2)OCO3)[C@H]1OC(=O)Nc1ccc2c(c1)OCO2`, the composite z-score was -0.0194.

Regarding `CCCCCCCCCCC(O)C1C=CC2C(=O)N(C)C(=O)C2N1NC(=O)OC(C)(C)C` (stereo unspecified), the composite z-score was -0.0684.
